Bioassay records from PubChem.
BAZ2B block: BAZ2B (human) inhibition; AlphaScreen BAZ2B-H3K14Ac peptide displacement; Potency, µM (highest dose often 114 µM), for the others: at the highest dose activity change, negative = inhibition, usual class: inhibitors; 360,000 tested, 4.4% active; AID 504333; further: on the % scale 0 is the no-effect control and ±100 the full control effect; nearly all actives have a fitted effect of over 60% in size
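BAZ2B (50 nM) with biotin-H3(5-23)K14Ac peptide (50 nM) in PBS pH 7.4, 0.01% Tween-20, preformed 30 min, then compound 30 min at room temperature; top concentration 110uM. AlphaScreen streptavidin donor/nickel chelate acceptor beads (10 ug/mL final), 20 min dark, signal read.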
G9a inh: inhibitors of human histone lysine methyltransferase G9a | Q96KQ7 | Potency, µM (titrated, usually from 102 µM), for the others: top-dose activity, negative = inhibition, most hits filed as inhibitors | 350,000 tested, 8.8% active | G9a H3K9 monomethylation, AlphaScreen, 2 h | AID 504332; further: on the % scale 0 is the no-effect control and ±100 the full control effect; nearly all actives have a fitted effect of over 75% in size
Target sequence (Q96KQ7 913-1193 limits assumed): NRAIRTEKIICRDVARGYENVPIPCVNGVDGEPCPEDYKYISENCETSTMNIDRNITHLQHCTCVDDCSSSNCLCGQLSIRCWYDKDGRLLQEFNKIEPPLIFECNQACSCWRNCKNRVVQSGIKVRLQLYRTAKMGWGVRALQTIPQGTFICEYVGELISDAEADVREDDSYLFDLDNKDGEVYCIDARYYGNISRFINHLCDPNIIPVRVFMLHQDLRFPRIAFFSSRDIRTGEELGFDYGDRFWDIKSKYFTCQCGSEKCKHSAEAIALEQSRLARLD
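Quantitative HTS format: methyltransferase activity on a biotin-tagged H3K9 peptide is measured by AlphaScreen, using a rabbit anti-monomethyl-H3K9 antibody with streptavidin donor and anti-IgG acceptor beads. Final levels are 20 nM enzyme, 500 nM peptide, 20 uM SAM; 2 h RT.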
ALOX12 inh: blocks human arachidonate 12S-lipoxygenase | 580,000 tested, 1.1% active | Potency, µM (highest dose often 108 µM), for the others: at the highest dose activity change, negative = inhibition, usual class: inhibitors | purified 12hLO, xylenol orange hydroperoxide absorbance | P18054; further: on the % scale 0 is the no-effect control and ±100 the full control effect
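Hydroperoxide product was detected by ferrous iron/xylenol orange as the 573 to 405 nm absorbance ratio. Arachidonic acid at 40 uM (final) was turned over for 30 min at room temperature by 150 nM human 12hLO, pH 7.0 Hepes buffer, after 15 min compound preincubation.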
PLK1 PBD inh: inhibitors of human PLK1 polo-box domain binding | P53350 | Plk1 PBD binding of FITC phosphopeptide, fluorescence polarization | Potency, µM, for the others: max response, negative = inhibition, usual class: inhibitors | 360,000 tested, 2.8% active | AID 720504; further: series mostly up to about 57 µM; on the % scale 0 is the no-effect control and ±100 the full control effect; nearly all actives have a fitted effect of over 65% in size
JMJD2A Tudor inh: blocks the human JMJD2A Tudor domain; AlphaScreen JMJD2A-Tudor / H3K4me3 peptide binding; Potency, µM (top dose mostly 114 µM), for inactives: top-dose activity change, negative = inhibition, actives largely listed as inhibitors; 390,000 tested, 4.4% active; AID 504339; further: on the % scale 0 is the no-effect control and ±100 the full control effect; nearly all actives have a fitted effect of over 50% in size
HP1b binding inh: HP1-beta chromodomain-methylated histone interaction inhibition; AlphaScreen HP1-beta / biotin-H3K9me3 peptide binding; Potency, µM (series often up to 114 µM), without a hit: at the top dose activity change, negative = inhibition, usual class: inhibitors; 390,000 tested, 0.56% active; AID 540317; further: nearly all actives have a fitted effect of over 70% in size
Target sequence (P83916 whole entry, looked up): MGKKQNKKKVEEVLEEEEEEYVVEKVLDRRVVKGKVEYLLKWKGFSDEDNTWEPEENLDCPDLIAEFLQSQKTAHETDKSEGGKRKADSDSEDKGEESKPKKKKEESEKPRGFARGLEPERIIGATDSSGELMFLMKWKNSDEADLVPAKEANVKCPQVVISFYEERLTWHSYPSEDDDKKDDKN
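AlphaScreen: HP1-beta (50 nM) preformed 30 min with biotin-H3(1-18)K9me3 peptide (50 nM) in PBS pH 7.4, 0.01% Tween-20. Compound added for 30 min at RT, then streptavidin donor/nickel chelate acceptor beads (10 ug/mL) for 30 min.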
Numbers without * were called inactive; u = inconclusive; x = no result given; ! = not active in a repeat; [ ] = remark or other dose. A selection: hits, their analogues and other compounds. The true share with any hit is near 9%. The call rests on the fitted dose curve; in most records, active means well fitted curve in the direction sought with a large enough effect; inconclusive means small, poorly fitted or top-dose-only effect, or another doubt; inactive means no such curve, though single readings can be large; an effect the other way counts as inactive or inconclusive. Potency means the concentration at half of the fitted maximal effect.

SMILES | BAZ2B block | G9a inh | ALOX12 inh | PLK1 PBD inh | JMJD2A Tudor inh | HP1b binding inh
COC(=O)c1[nH]c2cc(C)ccc2c1NC(=O)CN1CCCc2ccccc21 | 45µM* | u | -15% | -14% | u | 12%
CC(=O)c1cccc(CN2CCCC(C(=O)Nc3ccc(-c4ccco4)cc3)C2)c1 (stereo not drawn) | 40µM* | 10µM* | u | -8% | u | 18µM*
COc1ccccc1-n1c(=O)c(C#N)c(-c2ccc([N+](=O)[O-])cc2)c2cc(C(=O)c3ccccc3O)cnc21 | -31% | x | -20% | 3% | -27% | 11%
COc1cc(/C=C2\SC(=S)N(N(C)c3ccccc3)C2=O)ccc1O | u | u | -30% | 18% | u | -6%
OC(C#CCCN1CCCCC1)(c1ccccc1)C1CCCCC1 (stereo not drawn) | 1% | 7% | 162% | -11% | -6% | 4%
Cc1ccc2cc(COC(=O)c3ccncc3)c(=O)[nH]c2c1 | 12% | 50µM* | 148%[57.4 µM] | -17% | -14% | 8%
COc1ccc(-n2c(-c3ccc(C)cc3)cc3c2CC(C)(C)CC3=O)cc1Cl | 5µM* | 10µM* | -3% | x | 32µM* | u
Cc1ccc(N/N=C/c2cccc(C(F)(F)F)c2)cc1Cl | x | x | 3.5µM* | x | x | x
CCOC(=S)SCc1cn2cccc(C)c2n1 | -20% | 32µM* | -3% | -28% | -6% | 48%
O=C(Nc1ccccc1C(F)(F)F)NC1(C(=O)N2CCOCC2)CCCCC1 | x | x | u | 6.7µM* | 8.9µM* | -38%[57 µM]
Cc1ccc(Cn2c(O)c(N=NC(=S)Nc3ccccc3F)c3ccccc32)cc1 | 40µM* | 11µM* | -6% | -7% | u | -8%
O=c1[nH]c2ccccc2c2nc3ccccn3c12 | -32% | -28% | -15% | -4% | -3% | 9%
CN(C)CCCN(C(=O)c1ccc2c(c1)OCCO2)c1nc2cc3c(cc2s1)OCO3 | -15% | x | -29% | -12% | -23% | 16%
CC(=O)c1cccc(Nc2nc(-c3sc(N)nc3C)cs2)c1 | 35µM* | 79µM* | -2% | 21µM* | u | u
CCCCN(CCCNC(=O)c1c(C)cc(=O)oc1C)c1ccccc1 | 45µM* | 50µM* | -2% | -8% | 50µM* | u
CCc1ccc(-c2nc(CN3CCC(C(=O)NCCc4ccc(C)cc4)CC3)c(C)o2)cc1 | -32% | -1%[59 µM] | -3% | x | -11% | 35%
COc1ccccc1CNc1nc2ccccc2nc1NS(=O)(=O)c1cccs1 | x | x | 25% | x | x | x
O=C(NC1CCCCCC1)c1ccccn1 | x | x | -14% | x | x | x
CCOCc1nnc(NC(=O)c2c(-c3ccccc3)noc2C)s1 | -2% | 32µM* | u | 30µM* | -28% | -23%
C=CCc1cc(Cl)ccc1OCCCNC(C)CC (stereo not drawn) | -31% | 10µM* | u | -4% | 22µM* | u
Cc1cc(C)cc(-n2c(SCC(=O)N3CCOCC3)nc3c([nH]c4ccccc43)c2=O)c1 | 34% | 6%[59 µM] | u | x | -5% | 51%[57 µM]
O=C(O)C/C(=C/c1cccc(Br)c1)c1nc2ccccc2s1 | x | x | 28µM* | x | x | x
Cc1ccc(C(=O)Nc2ncccc2O)o1 | u | 6%[12.7 µM] | 1% | -4% | 3.5µM* | -17%
CCCCNC(=S)NCc1ccc2c(c1)cc(C)n2C | 45µM* | u | 40µM* | -2% | u | -7%
Cc1cc(C)cc(NC(=O)CN2CCN(c3ncccn3)CC2)c1 | u | 5% | 18% | -9% | -6% | 13%
SMILES | BAZ2B block | G9a inh | ALOX12 inh | PLK1 PBD inh | JMJD2A Tudor inh | HP1b binding inh
CN(C)CCN(C(=O)C1CCCCC1)c1nc2cc3c(cc2s1)OCCO3 | x | x | -19% | -3% | x | x
C[C@@H]1CN([C@H](C)CO)C(=O)CCCn2nncc2CO[C@@H]1CN(C)S(C)(=O)=O | x | x | -5% | 4% | x | x
COCCNS(=O)(=O)c1ccc2c(c1)n(C)c(=O)n2C | -10% | 4.5µM* | -6% | -7% | -9% | 13%
Cc1ccc(/C=C2\SC(=S)N(/N=C/c3cc([N+](=O)[O-])ccc3O)C2=O)o1 | 11µM* | 6.3µM* | x | 12µM* | 56µM* | 45µM*
O=C(NNC(=O)c1cccc(Br)c1)Nc1ccc(Cl)cc1 | -10% | 0% | -7% | 21µM* | 13µM* | u
Cc1ccc(CC(=O)Nc2ccc(C(=O)N3CCCCC3)cc2)cc1 | -15% | x | -11% | -27% | 1% | 9%[57 µM]
CC(=O)Nc1ccc(S(=O)(=O)Nc2ccc3c(c2)CCC3)cc1 | -18% | 45µM* | u | -3% | -22% | -4%
COc1ccc(/C=N/n2c(-c3cc(C)[nH]n3)n[nH]c2=S)cc1 | -27% | 2.2µM* | u | -18% | 3.5µM* | u
O=S(=O)(O)c1cccc(N=Nc2c(O)ccc3ccccc23)c1 | 11µM* | x | u | -7% | u | u
CCC(C)n1c(SCC(=O)NCCc2ccc(S(N)(=O)=O)cc2)nc2ccsc2c1=O (stereo not drawn) | 1% | 8% | -21% | 5% | -7% | 39%
Cc1cc(C)n(-c2nc3c(c(=O)[nH]c(=O)n3C)n2CC(O)COc2ccccc2C)n1 (stereo not drawn) | 25% | -9%[59 µM] | -13% | -4% | -7% | 17%
C/C=C/Cn1c(SCc2ccc(Cl)cc2)nc2c1c(=O)[nH]c(=O)n2C | 1% | 45µM* | u | u | 4% | 7%
Cc1[nH]n(-c2ccccc2)c(=O)c1C=NC1CCCCCC1 | -22% | -50% | 0% | -13% | -29% | 51%
O=C1/C(=C/c2cccnc2)SC(=S)N1Nc1ccccc1 | u | 40µM* | 65% | -6% | -7% | 19%
COc1cccc(S(=O)(=O)NCc2ccc(C(=O)Nc3ccc(Cl)cc3)cc2)c1 | -4% | -7%[59 µM] | 2% | -20% | u | 28%
CCN(CC)S(=O)(=O)c1ccc(C(C)NCc2cccs2)cc1 (stereo not drawn) | x | x | 3% | x | x | x
COc1ccc2[nH]c3nc(SCC(=O)NNC(=O)c4ccc(OC)c(OC)c4)nnc3c2c1 | 4%[57.1 µM] | u | 0% | 0% | -19% | 42%
CN(N=Nc1nc[nH]c1C(N)=O)C1CCCCC1 | x | x | 13% | -10% | x | x
